In the library only some 1.6% were active in any assay of this set; here they are far more common.
p53ts 32C tox: qHTS Screen for Compounds that Selectively Target Cancer Cells with p53 Mutations: Cytotoxicity of p53ts Cells at the Permissive Temperature; H1299-p53A138V at 32C, ATP luminescence viability, 24 h; Potency, µM (doses to about 46.1 µM), for inactives: at the top dose activity change, negative = cytotoxicity, actives largely listed as cytotoxic; hit rate 0.93% among 130,000;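 also: 0% = DMSO and -100% = full killing by reference compound; nearly all actives have a fitted effect of over 55% in size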
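Cells: H1299 p53ts (A138V), 600/well, pre-incubated 16–30 h at 37C. Cpd up to 46 uM, 24 h, 32C. Readout: ATPlite luminescence, 20 min RT. Normalization: DMSO vs tamoxifen 100 uM. AC50 by Hill equation.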
p53ts 39C kill: qHTS Screen for Compounds that Selectively Target Cancer Cells with p53 Mutations: Cytotoxicity of p53ts Cells at the Nonpermissive Temperature; hit rate 1.5% among 130,000; H1299-p53A138V viability at 39C, ATP luminescence, 24 h; Potency, µM (series often up to 46.1 µM), for the others: top-dose activity change, negative = cell killing, usual class: cytotoxic; also: % is scaled to controls: 0 for no effect and ±100 for the full control effect; nearly all actives have a fitted effect of over 55% in size
Peg3 imprint: qHTS Assay for Compounds that Induce Erasure of Genomic Imprints; mouse ES Peg3-LacZ reporter, beta-gal luminescence, 40 h; hit rate 0.02% among 110,000; Potency, µM (titrated, usually from 60.7 µM), for the others: top-dose activity change, positive = activation, usual class: activators
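Imprint erasure is scored as LacZ activity from the silenced maternal Peg3 allele in feeder-free female ES cells cultured 40 h with LIF. Luminescence is normalized to in-plate negative controls and fitted to the Hill equation.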
IkB signaling: IkB Signaling; ABC-DLBCL IkBa-CBG/CBR dual luciferase ratio, 4 h; response scale: scaled: untreated 0%, proteasome inhibitor 100%; Potency, µM (series often up to 57.1 µM), for the others: at the highest dose IkBa stabilization activation; hit rate 0.04% among 110,000; active = well fitted curve in the direction sought with a large enough effect in the signal ratio, not every such curve was filed as active; inconclusive = small, poorly fitted or top-dose-only effect, or a change in a side signal; the % refers to the signal ratio;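 also: the direction sought is a rising ratio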
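Luminescence ratio of IκBα-fused green versus native red beetle luciferase in OCI-Ly3 cells, 4 h post-doxycycline with compound; red signal alone, scaled from basal (0%) to zero light (-100%), flagged nonspecific or cytotoxic effects.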
* marks the source's active call; other numbers are inactive results; ? = inconclusive; / = no result shown; [ ] = another dose, or the depositor's remark. Unless noted, calls follow the shape of the dose curve; as a rule, active = well fitted curve in the direction sought with a large enough effect; inconclusive = small, poorly fitted or top-dose-only effect, or another doubt; inactive = no such curve, though single readings can be large; an effect the other way counts as inactive or inconclusive. Potency is read from the fitted curve at half-maximal effect.

SMILES | p53ts 32C tox | p53ts 39C kill | Peg3 imprint | IkB signaling
COc1ccc2[nH]c(=O)c(CN(Cc3nnnn3Cc3ccco3)C3CCCCC3)cc2c1 | -4% | -6% | -12% | 1%
Cc1cccc(C(=O)Nc2cccc(C(=O)OCc3cc(=O)n4nc(C(C)C)sc4n3)c2)c1 | 1% | -12% | -6%[10.9 µM] | ?
O=C(Nc1ccccc1)NC1CCS(=O)(=O)C1 (configuration not stated) | 0% | 7% | / | /
COc1ccc(/C=C/C(=O)Nc2ccc(Cl)c(Cl)c2)cc1OC | ? | ? | -7%[10.9 µM] | -8%
Cc1ccc(Nc2nnc(SCC(=O)Nc3ncc(C(F)(F)F)cc3Cl)s2)cc1 | / | 17% | / | /
Cc1ccc2c(c1)C(=O)C(=O)N2Cc1ccc(OC(C)C)cc1 | ? | 16µM* | -26%[10.9 µM] | 5%
c1cncc(-c2csc(NCc3ccco3)n2)c1 | -18% | -21% | / | /
Cc1ccc(Nc2nnc(SCC(=O)Nc3cccc(S(=O)(=O)N4CCCCC4)c3)s2)cc1 | -20% | 11µM* | / | /
COC(=O)c1nc2n(n1)C(c1cc(OC)ccc1OC)C=C(c1ccc(Br)cc1)N2 (configuration not stated) | 12% | -47% | -11%[10.9 µM] | ?
Cc1c(C)c2c(c(C)c1O)CCC(C)(COc1ccc(Cc3sc(=O)[nH]c3O)cc1)O2 (configuration not stated) | / | / | 1% | /
CCCc1cc2c(c(=O)o1)C(O)C1OC1C2=O (configuration not stated) | 9%[9.22 µM] | 4%[9.22 µM] | / | /
Cc1ccccc1Nc1c(-c2ccc(N3CCOCC3)cc2)nc2ncccn12 | 13µM* | 4µM* | -9%[10.9 µM] | 2%
CCc1ccc(NS(=O)(=O)c2ccc3[nH]c4c(c3c2)CCCCCC4)cc1 | 11% | 20µM* | -14%[10.9 µM] | 4%
CCOC(=O)c1cc(-c2ccccc2)n(CC(=O)Nc2cc(Cl)c(OC)cc2OC)c1C | 0% | 20µM* | -10%[10.9 µM] | 1%
Cc1cc(NC(=O)CSc2nnc(-c3ccc4c(c3)OCCO4)o2)no1 | 5µM* | 0.79µM* | -81% | -1%
CC(C)(C)c1cc(Br)ccc1OCC(=O)Nc1ncn[nH]1 | 12% | 3% | -12% | 4%
CCc1ccc(NS(=O)(=O)c2ccc3oc(=O)c4ncn(CC)c4c3c2)cc1 | ? | 13µM* | -4%[10.9 µM] | ?
O=c1c(CCc2ccccc2)nc2cnc(N3CCNCC3)nc2n1CCc1ccccc1 | 13µM* | 10µM* | / | -2%[11.4 µM]
C#CCN1C(C)=C(C(=O)OC)[C@@H](c2cccc([N+](=O)[O-])c2)C(C(=O)OCC)=C1C | 6% | 18% | / | 3%
O=C(COc1ccc(Br)cc1Cl)Nc1ncn[nH]1 | 2.5µM* | ? | -19%[10.9 µM] | -2%
CCc1ccccc1NC(=O)Nc1ccc2c(c1)N(CC)C(=O)c1ccccc1S2 | 1% | 2% | -4%[10.9 µM] | -1%
Cc1ccc(Nc2ccccc2)cc1 | -13% | 4% | / | /
CCCCN(CC)CCCNC(=O)C1CCN(c2nc3ccc(CC)cc3s2)CC1 | 13µM* | 20µM* | 10%[10.9 µM] | 3%
Cc1cc(C)c2ccc(C)[n+]([O-])c2c1O | 4% | 10% | 15% | -1%
COc1ccccc1OCCCn1c(C2CC(=O)N(c3ccccc3Cl)C2)nc2ccccc21 (configuration not stated) | -17% | -21% | -12%[10.9 µM] | ?
SMILES | p53ts 32C tox | p53ts 39C kill | Peg3 imprint | IkB signaling
Cc1oc2ccc(O)c(CN(C)Cc3ccccc3)c2c1C(=O)Nc1ccccc1 | ? | ? | -9%[10.9 µM] | ?
NC[C@@H]1O[C@H](C23CC4CC(CC(C4)C2)C3)Cc2c1ccc(O)c2O | ? | 20µM* | -31% | 2%
Cc1ccc(CS(=O)(=O)c2ncc(Cl)c(C(=O)Nc3nc4ccc(C)cc4s3)n2)cc1 | 16µM* | 13µM* | -26%[10.9 µM] | ?
O=C(Nc1ccccc1)Nc1ccccc1 | ? | ? | -70% | 4%
O=C(O)[C@@H]1[C@@H](C(=O)NCc2cccnc2)[C@@H]2C=C[C@@H]1O2 | 1%[9.22 µM] | -1%[9.22 µM] | -5%[10.9 µM] | 0%[11.4 µM]
CCOC(=O)c1c(-c2ccccc2)oc2ccc(NS(=O)(=O)c3ccccc3)cc12 | 43% | 16µM* | -26%[10.9 µM] | ?
Clc1ccc(CSc2nc3ncccc3[nH]2)cc1 | 13µM* | 10µM* | -28%[10.9 µM] | -2%
O=C(C1CCN(c2ncnc3c2nc2n3CCCCC2)CC1)N1CCN(c2cccc(Cl)c2)CC1 | 3% | / | / | /
Cc1nn(-c2ccccc2)c2nc(C3CC3)cc(C(=O)Nc3cccc(F)c3)c12 | 11% | -2% | 18%[10.9 µM] | ?
O=C(/C=C/c1ccc(O)cc1)c1cccs1 | 32µM* | ? | -92% | /
OC[C@@H]1O[C@@H](n2cnc3c(NC4CCCCC4)ncnc32)[C@@H](O)[C@H]1O | -15% | -10% | / | ?
CC(C)Oc1ccc(C(=O)NCC(c2ccc(N(C)C)cc2)N2CCc3ccccc32)cc1 (configuration not stated) | 7% | -14% | 4%[10.9 µM] | 3%
CCN1CCC[C@@H]1CNC(=O)c1c(OC)ccc(I)c1O | / | / | / | -10%
COc1ccc(-c2c(O)c3c(OC)c4c(cc3oc2=O)OC(C)(C)C=C4)cc1 | 7.9µM* | 6.3µM* | 1% | /
COc1ccc(-c2cc(C(=O)Oc3ccc(Br)cc3)c3ccccc3n2)cc1 | ? | 13µM* | -18%[10.9 µM] | 2%
Cc1ccc(OCc2nc(-c3ccccn3)no2)c(Br)c1 | 10µM* | ? | -69% | 0%
O=c1c(-c2ccc3c(c2)OCCO3)coc2cc(O)cc(O)c12 | 13µM* | 7.9µM* | -55% | ?
CCN(CC)c1ccc2cc(NC(=O)CCC(=O)O)c(=O)oc2c1 | ? | 13µM* | -14% | ?
O=C1C=C(N2CCN(c3ccccn3)CC2)C(=O)c2c(O)ccc(O)c21 | -13%[9.22 µM] | -20%[9.22 µM] | -22%[10.9 µM] | 5µM*
Cc1ccc(CNC(=O)Cn2ncc3c(C)n(Cc4ccc(Cl)cc4)c(C)c3c2=O)cc1 | -15% | 16µM* | -9%[10.9 µM] | ?
COc1ccc2nc(NC(=O)c3nc(SC(C)C)ncc3Cl)sc2c1 | 1% | -9% | -6%[10.9 µM] | 0%
Cc1cc(C)cc(C(=O)Nc2ccc(-c3nc4ncccc4o3)cc2)c1 | -22% | 10µM* | -6%[10.9 µM] | ?
COc1ccccc1-c1nc2c(c(SCC(=O)Nc3ccc(C)c(C)c3)n1)Cc1c(CO)cnc(C)c1O2 | -6% | -9% | -15%[10.9 µM] | -2%
Cc1ccccc1-n1c(SCc2ccc(Cl)cc2)nc2[nH]ncc2c1=O | 27% | -11% | -11%[10.9 µM] | ?
O=c1ccn([C@H]2O[C@H](CO)[C@@H](O)[C@@H]2O)c(=O)[nH]1 | / | / | / | -1%[11.4 µM]
CCN(CC)CCCC(C)NC(=O)c1ccc(-n2c(=O)c(=O)[nH]c3ccccc32)cc1 (configuration not stated) | 0% | -6% | / | /
Cc1cccc(Cn2c(N(C)Cc3ccccc3)nc3c2c(=O)[nH]c(=O)n3C)c1 | 6.3µM* | 5µM* | -46% | 5%
